# Calls of active or inactive are those of the source.
# Assay: basal CRE-LacZ reporter activity in PC12 – cell-based, unstimulated, primary screen (AID 1145)
# Details: no forskolin, luminescence, 4.5 h, higher = more signal, called active from +8 up or from −8 down
row,SMILES,z-score
1,CN(C)C(=O)[C@]1(CCS(=O)(=O)c2ccccc2)N=C(c2ccc(OCCCO)cc2)O[C@@H]1c1ccccc1CN=[N+]=[N-],0.0686 (inactive)
2,C[C@H]1C2[C@H](Cc3ccccc3)NC(=O)[C@]23C(=O)N[C@@H](Cc2ccccc2)C(=O)N2CCC[C@H]2C(=O)NC/C=C/CC/C=C/C3[C@@H]2O[C@]12C (stereo partly drawn),0.941 (inactive)
3,C=CCN1C(=O)[C@]2(O[C@H](CCO)[C@@H]([Si](C)(C)c3ccc(OC)cc3)[C@@H]2C)c2cc(N3C(=O)c4ccccc4Oc4ccccc43)ccc21,22.6 (active)
4,CO[C@H]1O[C@H](CO)[C@@H](OC(=O)Nc2ccccc2)[C@@H]2OC(=O)[C@@H](Cc3ccccc3)C/C=C/C[C@H](Cc3ccccc3)C(=O)O[C@@H]12,-0.403 (inactive)
5,COC(=O)[C@@]1(Cc2ccc(OC)cc2)[C@H]2c3cc(C(=O)N(C)C)n(Cc4c(CO)[nH]cc(C)c4=O)c3C[C@H]2CN1C(=O)c1ccccc1,1.15 (inactive)
6,COc1cccc(C)c1NC(=O)O[C@H]1[C@H](OC(=O)Nc2ccccc2-c2ccccc2)[C@@H](OC(=O)Nc2ccccc2-c2ccccc2)[C@@H](OC)O[C@@H]1CO,1.13 (inactive)
7,CCCNC(=O)[C@@]1(Sc2ccc(C)cc2)CC(=O)N(Cc2cc(C(F)(F)F)cc(C(F)(F)F)c2)[C@@H]1c1ccc(CO)cc1,-0.554 (inactive)
8,COC(=O)[C@@]1(Cc2ccc(F)cc2)[C@H]2c3cc(C(=O)N(C)C)n(Cc4ccc(C(F)(F)F)nc4)c3C[C@H]2CN1C(=O)c1ccccc1,1.91 (inactive)
9,COC(=O)[C@@]1(Cc2ccccc2)[C@H]2c3cc(C(=O)N(C)C)n(Cc4ccc(Cl)c(C(F)(F)F)c4)c3C[C@H]2CN1C(=O)c1ccccc1,0.583 (inactive)
10,CN1C(=O)C2C=CC(C(O)c3ccc(I)cc3)N(N(c3ccccc3)c3ccccc3)C2C1=O (stereo not drawn),-0.136 (inactive)
11,Cc1ccc(S[C@]2(C(=O)NCc3ccccc3)CC(=O)N(Cc3ccccc3C(F)(F)F)[C@@H]2c2ccc(CO)cc2I)cc1,1.06 (inactive)
12,COCCCNC(=O)[C@@]1(CCC(=O)OC(C)(C)C)N=C(c2ccc(OCCCO)cc2)O[C@H]1c1ccccc1,-1.29 (inactive)
13,C=C(COC)/C(=C/C[C@@H](OC(C)=O)c1cccc(OCCO)c1)c1cnc2ccccc2c1,2.53 (inactive)
14,COC(=O)[C@@]1(Cc2ccc(F)cc2)[C@H]2c3cc(C(=O)N4CCCC4)n(Cc4ccc(OC(F)(F)F)cc4)c3C[C@H]2CN1C(=O)c1ccccc1,-0.185 (inactive)
15,O=C1OCCC/C=C\[C@H]2OC34C=CCN(Cc5ccccc5)C(=O)[C@H]3N(CCO)C(=O)[C@@H]4C12 (stereo partly drawn),-0.0899 (inactive)
16,COC(=O)[C@H](Cc1ccccc1)N1CC(C)(OC)O[C@@H](Cc2ccccc2)[C@H]1/C=C/C1CC1 (stereo partly drawn),4.13 (inactive)
17,COc1c(C)cc(-c2cc3c(c(CCc4ccccc4)n2)[Si](C(C)C)(C(C)C)O[C@H]3c2ccccc2)cc1C,-0.272 (inactive)
18,[N-]=[N+]=Nc1ccccc1C[C@@]1(C(=O)NCc2ccccc2)N=C(c2ccc(OCCCO)cc2)O[C@@H]1c1ccccc1,1.4 (inactive)
19,C=C(CCCC)/C(=C/C[C@@H](OC(C)=O)c1ccc(OCCO)cc1)c1cc(C(=O)OC)ccc1OC,5.45 (inactive)
20,C=CCNC(=O)[C@H]1[C@@H]2C(=O)O[C@@H](c3ccccc3)[C@@H](c3ccccc3)N2[C@@H](c2ccc(OCCO)cc2)[C@]12C(=O)Nc1ccc(C#Cc3ccc(OC)cc3)cc12,0.478 (inactive)
21,CC(C)N1C(=O)[C@@]2(Cc3ccccc31)c1ccccc1C(=O)N(Cc1ccccc1C(F)(F)F)[C@H]2c1ccc(CO)cc1,0.155 (inactive)
22,COC(=O)c1ccc(OC)c(/C=C\CC(OC(=O)c2ccncc2)c2ccccc2)c1 (stereo not drawn),12.5 (active)
23,O=C(NC1CC1)[C@@H]1c2ccccc2C(=O)N(C2CCCCC2)[C@H]1c1ccc(CO)cc1,-0.0259 (inactive)

# Assay: forskolin-driven CRE-LacZ activity in PC12 – cell-based, CRE-LacZ reporter, forskolin-stimulated, primary screen (AID 1146);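 note: PC12 cells with 6xCRE LacZ reporter stimulated by forskolin 10 µM; beta-galactosidase reporter signal reflecting CREB driven transcription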
# Details: luminescence, 4.5 h, higher = more signal, called active from +8 up or from −8 down
row,SMILES,z-score
1,COC(=O)C(CC#Cc1ccc2c(c1)[C@]1(C(=O)N2)[C@H](c2ccc(OCCO)cc2)N2[C@H](c3ccccc3)[C@H](c3ccccc3)OC(=O)[C@H]2[C@@H]1C(N)=O)C(=O)OC,0.0658 (inactive)
2,COC(=O)C(CC#Cc1ccc2c(c1)[C@]1(C(=O)N2)[C@H](c2ccccc2OCCO)N2[C@H](c3ccccc3)[C@H](c3ccccc3)OC(=O)[C@H]2[C@@H]1C(=O)N1CCN(c2ncccn2)CC1)C(=O)OC,2.68 (inactive)
3,COC(=O)Cn1c(C(=O)N(C)C)cc2c1C[C@H]1CN(C(=O)c3ccccc3)[C@@](Cc3ccccc3)(C(=O)OC)[C@@H]21,-0.637 (inactive)
4,COC(=O)[C@@]1(Cc2ccc(OC)cc2)[C@@H]2[C@@H](CC(=O)[C@H]2CC(=O)C(=O)N(C)C)CN1C(=O)c1ccccc1,0.247 (inactive)
5,COC(=O)[C@@]1(Cc2ccccc2)[C@H]2c3cc(C(=O)N(C)C)n(Cc4nc5ccccc5[nH]4)c3C[C@H]2CN1C(=O)c1ccccc1,-0.0536 (inactive)
6,COCCOC(=O)N1C(=O)[C@@]2(c3cc(C#CCCO)ccc31)[C@H](C(=O)N1CCN(c3ncccn3)CC1)[C@H]1C(=O)O[C@H](c3ccccc3)[C@H](c3ccccc3)N1[C@@H]2c1ccc(OCCO)cc1,0.136 (inactive)
7,C=C(CCCC)/C(=C/C[C@@H](OC(C)=O)c1cccc(OCCO)c1)c1cc(C(=O)OC)ccc1OC,1.48 (inactive)
8,C=CCOC(=O)[C@H]1[C@@H]2C(=O)O[C@@H](c3ccccc3)[C@@H](c3ccccc3)N2[C@@H](c2ccc(OCCOC(=O)[C@H]3C[C@H]4C(=O)NCC(=O)N4[C@H]3c3cccc(OCCO)c3)cc2)[C@]12C(=O)Nc1ccc(I)cc12,-0.142 (inactive)
9,CCOC(=O)C=C1C[C@@H](c2cccc([N+](=O)[O-])c2)O[C@@H](c2cccc([N+](=O)[O-])c2)O1,-0.495 (inactive)
10,COc1ccc(C#Cc2ccc3c(c2)[C@]2(C(=O)N3)[C@H](c3ccccc3OCCO)N3[C@H](c4ccccc4)[C@H](c4ccccc4)OC(=O)[C@H]3[C@@H]2C(=O)NC[C@H](O)c2ccccc2)cc1,-0.54 (inactive)
11,C=CC[C@H](O)c1ccc(O)c2ccccc12,1.82 (inactive)
12,Cc1ccc(S[C@]2(C(=O)NCCN3CCOCC3)CC(=O)N(C(C)C)[C@@H]2c2ccc(CO)cc2I)cc1,-0.395 (inactive)
13,CN(C)C(=O)[C@]1(CCS(=O)(=O)c2ccccc2)N=C(c2ccc(OCCCO)cc2)O[C@@H]1c1ccccc1CN=[N+]=[N-],0.236 (inactive)
14,C[C@H]1C2[C@H](Cc3ccccc3)NC(=O)[C@]23C(=O)N[C@@H](Cc2ccccc2)C(=O)N2CCC[C@H]2C(=O)NC/C=C/CC/C=C/C3[C@@H]2O[C@]12C (stereo partly drawn),-0.688 (inactive)
15,C=CCN1C(=O)[C@]2(O[C@H](CCO)[C@@H]([Si](C)(C)c3ccc(OC)cc3)[C@@H]2C)c2cc(N3C(=O)c4ccccc4Oc4ccccc43)ccc21,-3.24 (inactive)
16,CO[C@H]1O[C@H](CO)[C@@H](OC(=O)Nc2ccccc2)[C@@H]2OC(=O)[C@@H](Cc3ccccc3)C/C=C/C[C@H](Cc3ccccc3)C(=O)O[C@@H]12,-0.656 (inactive)
17,COC(=O)[C@@]1(Cc2ccc(OC)cc2)[C@H]2c3cc(C(=O)N(C)C)n(Cc4c(CO)[nH]cc(C)c4=O)c3C[C@H]2CN1C(=O)c1ccccc1,2.29 (inactive)
18,COc1cccc(C)c1NC(=O)O[C@H]1[C@H](OC(=O)Nc2ccccc2-c2ccccc2)[C@@H](OC(=O)Nc2ccccc2-c2ccccc2)[C@@H](OC)O[C@@H]1CO,-1.05 (inactive)
19,CCCNC(=O)[C@@]1(Sc2ccc(C)cc2)CC(=O)N(Cc2cc(C(F)(F)F)cc(C(F)(F)F)c2)[C@@H]1c1ccc(CO)cc1,0.448 (inactive)
20,COC(=O)[C@@]1(Cc2ccc(F)cc2)[C@H]2c3cc(C(=O)N(C)C)n(Cc4ccc(C(F)(F)F)nc4)c3C[C@H]2CN1C(=O)c1ccccc1,1.13 (inactive)
21,COC(=O)[C@@]1(Cc2ccccc2)[C@H]2c3cc(C(=O)N(C)C)n(Cc4ccc(Cl)c(C(F)(F)F)c4)c3C[C@H]2CN1C(=O)c1ccccc1,-0.244 (inactive)
22,CN1C(=O)C2C=CC(C(O)c3ccc(I)cc3)N(N(c3ccccc3)c3ccccc3)C2C1=O (stereo not drawn),0.58 (inactive)
23,Cc1ccc(S[C@]2(C(=O)NCc3ccccc3)CC(=O)N(Cc3ccccc3C(F)(F)F)[C@@H]2c2ccc(CO)cc2I)cc1,2.24 (inactive)
24,COCCCNC(=O)[C@@]1(CCC(=O)OC(C)(C)C)N=C(c2ccc(OCCCO)cc2)O[C@H]1c1ccccc1,-0.391 (inactive)
25,C=C(COC)/C(=C/C[C@@H](OC(C)=O)c1cccc(OCCO)c1)c1cnc2ccccc2c1,-0.444 (inactive)
26,COC(=O)[C@@]1(Cc2ccc(F)cc2)[C@H]2c3cc(C(=O)N4CCCC4)n(Cc4ccc(OC(F)(F)F)cc4)c3C[C@H]2CN1C(=O)c1ccccc1,0.137 (inactive)
27,O=C1OCCC/C=C\[C@H]2OC34C=CCN(Cc5ccccc5)C(=O)[C@H]3N(CCO)C(=O)[C@@H]4C12 (stereo partly drawn),-0.0501 (inactive)
28,COC(=O)[C@H](Cc1ccccc1)N1CC(C)(OC)O[C@@H](Cc2ccccc2)[C@H]1/C=C/C1CC1 (stereo partly drawn),1.12 (inactive)
29,COc1c(C)cc(-c2cc3c(c(CCc4ccccc4)n2)[Si](C(C)C)(C(C)C)O[C@H]3c2ccccc2)cc1C,0.412 (inactive)
30,[N-]=[N+]=Nc1ccccc1C[C@@]1(C(=O)NCc2ccccc2)N=C(c2ccc(OCCCO)cc2)O[C@@H]1c1ccccc1,-1.99 (inactive)
